Autophagy HCS: modulators of autophagy | calls only at 10 µM (by protocol) | 190,000 compounds, 0.98% hits | AID 463193 | MEF GFP-LC3 puncta imaging; test concentration mostly 10 µM;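 active = percentage of spot-positive cells more than 3 SD above its plate mean, without a fluorescence outlier flag or 80% toxicity; inconclusive = no clear call, values can overlap the other calls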;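 note: spot-positive cell cutoff set from DMSO-treated cells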
Insulin prom up: MIN6 insulin promoter up-regulation; MIN6 insulin promoter-GFP reporter, high-content imaging; active compounds read high; z-score at 5 µM; 190,000 compounds, 0.3% hits; AID 1625;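 active = z-score above 3 at 5 µM with at least 500 cells counted in the well; inconclusive = wells under 500 cells, flagged as cytotoxic or low count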
Insulin prom inh: TRM-6 insulin promoter activity inhibition | TRM-6 cells (human fetal islet line), insulin promoter-eGFP reporter, imaging; reporter expression induced with tamoxifen | inhibition, % at 2 µM | 130,000 compounds, 0.9% hits | AID 1273;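 active = inhibition above the mean plus 3 SD, with well images judged a real hit on visual review, cut at about 60% in these data, passing the limit was not always enough; inconclusive = inhibition over the cutoff but images rejected on review; inactive = inhibition not above the cutoff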
WT yeast gro inh: growth inhibition of WT yeast, mitochondrial fusion screen | mitochondrial fusion phenotypic screen, WT strain | inhibition, % at 10 µM | 190,000 compounds, 2.1% hits; in the data active = inhibition above about 58%; tested in S. cerevisiae
L major viab: inhibitors of Leishmania major promastigote growth | Leishmania major promastigotes, resazurin fluorescence viability | inhibition, % at 10 µM | 200,000 compounds, 9% hits; in the data active = inhibition above about 50%;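 note: promastigotes grown with compound for 44 hours at 28 °C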
Numbers without * were called inactive; i = inactive; ? = inconclusive; . = not tested or not shown; + = active, no number. A selection: hits, their analogues and other compounds. The true share with any hit is near 11%.

SMILES	Autophagy HCS	Insulin prom up	Insulin prom inh	WT yeast gro inh	L major viab
Cc1ccc(-n2cc(CNCCn3nc(C)cc3C)c(-c3ccc(F)cc3)n2)cc1	i	.	.	73.5	62.9*
Cc1cc(Nc2ncc(Cl)cc2Cl)n(-c2ccccc2)n1	i	1.37	-35.5	54.9	0.8
O=C1CC(C(=O)NCc2ccccc2)C2(CCCC2)O1 (stereo not drawn)	i	0.28	-41.7	65.1*	-4.6
CN1CCCC1CCNS(=O)(=O)c1ccc(Br)cc1 (stereo not drawn)	i	0.66	-125.0	0.0	96.1*
COc1ccc(CN2CCCC(CNC(=O)c3ccc(F)cc3)C2)c(C)c1C (stereo not drawn)	i	.	.	-3.9	79.8*
CN(Cc1cn(Cc2ccccc2)nc1-c1ccc2c(c1)OCO2)Cc1nccn1C	i	0	.	10.9	12.8
Cn1c(C(=O)NCc2ccc3c(c2)OCO3)cc2sccc21	i	-0.32	.	30.9	-1.1
COc1ccc2nc(Nc3nc(CSc4nc5ccccc5[nH]4)cc(=O)[nH]3)nc(C)c2c1	i	?	-27.8	8.3	100.1*
O=c1c2ccccc2ncn1-c1ccccc1C(F)(F)F	i	-0.35	.	14.0	-8.0
Cc1cc(C)cc(N=c2c([N+](=O)[O-])nn(-c3cccc(Cl)c3)n2O)c1	+	-1.2	26.7	25.4	42.1
Cc1nc(N2CCCCC2)c2c(C)c(C(=O)Nc3cccc(C(F)(F)F)c3)sc2n1	i	-0.35	33.3	70.1*	61.8*
CN(C)CCCNc1nc(-c2ccccc2)nc2ccccc12	.	0.16	.	.	.
COc1cc(NC(=O)Cn2nc(C(F)(F)F)c3c2CCCC3)cc(OC)c1OC	i	-0.4	64.3	-1.6	-2.7
O=C(O)CNC(=O)/C(=C\c1ccc2c(c1)OCO2)NC(=O)c1ccc(Br)cc1	i	-1.34	0.0	-10.6	0.4
Cc1cc(C)c(NC(=O)CSc2nnc(SCC(=O)Nc3c(C)cc(C)cc3C)n2N)c(C)c1	i	1.09	1.4	.	-11.3
CCOC(=O)C1(CCc2ccccc2)CCN(C(=O)CN2C(=O)CSC2=O)CC1	i	0.17	28.6	-11.0	6.5
COc1cc(C(=O)Oc2ccccc2/C=N/NC(=O)c2ccc(C)cc2)cc(OC)c1OC	i	-0.29	40.0	9.4	76.2*
Cc1ccc(-n2nnnc2SCC(=O)N2CCc3ccccc3C2)cc1	i	-0.67	7.9	57.0	-3.0
Fc1cc(F)c2nc(N3CCCC3)sc2c1	i	0.23	61.5	17.1	0.4
COc1ccc(NC(=O)CN(c2cc(C)cc(C)c2)S(=O)(=O)c2c(C)noc2C)cc1OC	i	1	.	2.6	6.4
Cc1c(NC(=O)C(C)OC(=O)C23CC4CC(CC(Br)(C4)C2)C3)c(=O)n(-c2ccccc2)n1C (stereo not drawn)	i	0.68	.	-11.0	-3.4
Nc1nc(-c2cccc(NS(=O)(=O)c3ccccc3)c2)cs1	i	-0.2	-74.2	3.6	59.1*
COC(=O)c1ccc(CN2CCN(C(C)C)C(CCO)C2)cc1 (stereo not drawn)	i	.	-27.8	-7.0	3.5
[S-]C(=Nc1ccc(Cl)cc1)N[n+]1ccccc1	i	0.71	46.1	-2.9	-6.1
COc1cccc(/C=N/NC(=O)C(=O)NCc2cccnc2)c1O	i	0.55	-52.8	-2.8	98.3*
SMILES	Autophagy HCS	Insulin prom up	Insulin prom inh	WT yeast gro inh	L major viab
Cc1ccc(NC(=O)C2C3CCCC2C3c2ccccc2)c(C)c1 (stereo not drawn)	i	0	-40.0	15.7	83.8*
COc1ccc(NC(C)=O)cc1C	i	-0.29	71.4*	-8.5	-1.9
CC(NC(=O)/C(C#N)=C/c1ccco1)c1ccccc1 (stereo not drawn)	.	-0.16	.	.	.
CS(=O)(=O)CCC(C(=O)OCc1ccc(Br)cc1)N1C(=O)c2ccccc2C1=O (stereo not drawn)	i	0.62	.	-22.9	-7.9
COc1ccc(CCn2c(=O)c3cccnc3n(Cc3cccc([N+](=O)[O-])c3)c2=O)cc1OC	i	.	.	-10.7	12.9
CC1CC(C)CN(C(=O)c2cccc3c2-c2ccccc2C3=O)C1 (stereo not drawn)	.	3.97*	.	.	.
COc1ccc(N2CCN(C(=O)c3ccccc3)CC2)c([N+](=O)[O-])c1	i	1.37	.	0.0	8.2
Cn1c(=O)[nH]c(=O)c2c1nc(Br)n2CC(O)c1ccccc1 (stereo not drawn)	i	-0.18	25.8	0.3	-0.8
Cc1ccc2[nH]c(=O)c(C(c3nnnn3C3CCCC3)N(Cc3cccnc3)Cc3ccco3)cc2c1 (stereo not drawn)	i	0.44	6.2	-3.6	85.0*
CCOC(=O)C1(Cc2cccc(OC)c2)CCN(Cc2cccc3cnccc23)CC1	i	-2.37	.	33.4	91.3*
N#CCCN(C(=O)CSc1ccc2c(c1)OCCO2)c1ccc(F)cc1	i	.	-4.3	0.0	86.9*
O=c1[nH]c2c(s1)C(c1ccco1)C1C3CCC(C3)C1S2 (stereo not drawn)	i	1.78	-47.8	14.6	1.2
Cc1ccc(S(=O)(=O)N2CCN(S(=O)(=O)c3ccccc3)C2c2ccc(N(C)C)cc2)cc1 (stereo not drawn)	i	-0.75	4.3	14.8	89.2*
CC(C)=C1C2CCC1C1C(=O)N(NC(=O)COc3ccc(Cl)c(C)c3)C(=O)C21 (stereo not drawn)	i	0.05	0.0	23.8	75.7*
COc1ccc(N(CC(=O)Nc2ccc3c(c2)OCO3)S(=O)(=O)c2ccc(C)cc2)cc1OC	i	0.75	50.0	2.3	62.7*
O=C(CNS(=O)(=O)c1cccs1)N1CCc2ccccc2C1	i	0.21	-15.2	0.1	-4.6
CC(O)CNC(=O)C1CCN(Cc2ccc(OCc3ccccc3)cc2)CC1 (stereo not drawn)	i	-0.3	.	-2.6	91.1*
Nc1[nH]ncc1N=Nc1ccc(Cl)cc1	i	.	16.2	5.4	2.0
Cn1c(=O)c2c(SCC(=O)N3CCC(Cc4ccccc4)CC3)nc(C3CC3)nc2n(C)c1=O	.	.	.	16.2	.
COc1cccc(C(=O)Nc2ccccc2OC(F)(F)F)c1	i	0.11	.	-4.6	-2.9
CC(C)NC(=O)c1ccc2c(c1)S(=O)(=O)c1ccccc1C2=O	i	.	25.0	5.4	6.9
CCOP(=O)(OCC)C(NC(=O)Nc1ccc(Cl)cc1)C(=O)N(CC)CC (stereo not drawn)	i	-0.33	-25.0	5.1	-0.2
CCOC(=O)c1ccc(NC(=S)N(CCCN2CCCC(C)C2)Cc2ccco2)cc1 (stereo not drawn)	i	-0.21	-53.1	15.4	98.8*
CCN(CC)S(=O)(=O)c1ccc(OC)c(NC(=S)Nc2cccc(C)c2C)c1	i	0.17	14.3	-13.3	97.5*
CCOC(=O)C1CCN(CC(O)COCc2ccc3c(c2)OCO3)CC1 (stereo not drawn)	i	-0.74	26.7	-4.2	86.2*
COc1ccc2c(c1)NC(c1cc(Cl)cc(Cl)c1O)c1cccn1-2 (stereo not drawn)	+	-0.15	.	10.1	-1.0
O=C(c1sc2cc(F)ccc2c1Cl)N1CCN(c2ccccc2)CC1	i	.	20.0	65.5*	-2.2
C=C(C)C1CC=C(C)/C(=N/NC(=O)c2cccs2)C1 (stereo not drawn)	i	-0.16	9.8	3.4	22.6

Screening results deposited in PubChem by several laboratories.
